The assay is described as follows: NCI Yeast Anticancer Drug Screen. Data for the mlh1 strain (AID 171).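 Further: 0% = growth of vehicle-treated control cultures of the same strain.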 To be noted: S. cerevisiae mlh1 strain growth inhibition, stronger effect = higher value. Here is the method:
Growth inhibition of yeast strains with defined genetic alterations is measured as a screen for potential anti-cancer activity. Selected strains with alterations in DNA damage repair or cell cycle control were exposed to compounds and growth inhibition was measured relative to vehicle treated controls. The strain used in this assay is mlh1

The panel holds about 79,000 compounds, 15% with a hit somewhere; the sample as a whole holds those more often. A number with no mark means an inactive call. The source made the active and inactive calls. No stated cut-off is given here; in the data, active means growth inhibition above about 70%; inactive means the rest.

In the case of `OC1(c2ccccc2)CCCc2ccc(Cl)cc21` (stereo not given), the growth inhibition was 1% (at 1.2 µM); 3% (at 3.7 µM); 0% (at 11.0 µM); 30% (at 33.0 µM); 99% (active) (at 100.0 µM).

On to `Cc1ccccc1N=Cc1cc(Cl)ccc1O`, for which the growth inhibition reads like this: (at 1.2 µM) 7%; (at 3.7 µM) -5%; (at 11.0 µM) 0%; (at 33.0 µM) 22%; (at 100.0 µM) 87% (active).

For `CCOc1ccc(NC(=O)C2=C(C)NC(C)=C(C(=O)Nc3ccc(OCC)cc3)C2c2cccc([N+](=O)[O-])c2)cc1`, the growth inhibition (at 1.2 µM) was -2%; the growth inhibition (at 3.7 µM) is -1%; the growth inhibition (at 11.0 µM) is 1%; the growth inhibition (at 33.0 µM) is 25%; the growth inhibition (at 100.0 µM) is 86% (active).

Turning to `CCOC(=N)c1ccc(O)c(OC)c1`, the growth inhibition was -2% (at 1.2 µM); -3% (at 3.7 µM); -2% (at 11.0 µM); 1% (at 33.0 µM); 1% (at 100.0 µM).

With `O=C(/C=C/c1cc(Cl)cc(Cl)c1O)c1cccc(O)c1`, the growth inhibition (at 1.2 µM) is 0%; the growth inhibition (at 3.7 µM) is 21%; the growth inhibition (at 11.0 µM) is 80% (active); the growth inhibition (at 33.0 µM) was 98% (active); the growth inhibition (at 100.0 µM) is 98% (active).

With `CN(C)c1nc(=Nc2cccc(Cl)c2)ss1`, the growth inhibition (at 1.2 µM) was 11%; the growth inhibition (at 3.7 µM) was 50%; the growth inhibition (at 11.0 µM) is 96% (active); the growth inhibition (at 33.0 µM) is 99% (active); the growth inhibition (at 100.0 µM) was 99% (active).

Take `CCC(C)NC1=NCC(C)S1` (stereo not given): the growth inhibition runs as follows: (at 1.2 µM) -27%; (at 3.7 µM) -27%; (at 11.0 µM) -22%; (at 33.0 µM) -36%; (at 100.0 µM) -42%.

Take `CC12C(=O)OC(=O)C(c3ccccc31)c1ccccc12`: the growth inhibition is -11% (at 1.2 µM); -9% (at 3.7 µM); -7% (at 11.0 µM); -6% (at 33.0 µM); -6% (at 100.0 µM).

The values above are taken from PubChem BioAssay (NCI).
